# Assays:
# Format in all cases: functional
# [1] = system: Plasmodium falciparum; assay: GSK_TCMDC: Inhibition of Plasmodium falciparum 3D7 in whole red blood cells, using parasite LDH activity as an index of growth. Test compounds present at 2uM
# [2] = system: Plasmodium falciparum; assay: GSK_TCMDC: Inhibition of Plasmodium falciparum Dd2 in whole red blood cells, using parasite LDH activity as an index of growth. Test compounds present at 2uM
# [3] = system: HepG2; assay: GSK_TCMDC: Percent inhibition of human HepG2 cell line. Test compounds present at 10uM.
smiles,measurement,setting,value
c1ccc(Oc2ccc(Nc3ccnc4cc(-c5csc(CN6CCCCC6)n5)ccc34)cc2)nc1,Inhibition,[1],100%
same,Inhibition,[2],95%
same,Inhibition,[3],22%
CC(Oc1c(C2CCN(CCCCNC(=O)c3ccc(-c4ccc(Cl)cc4)cc3)CC2)ccc2c1CCCC2)C(N)=O (centres undefined),Inhibition,[1],99%
same,Inhibition,[2],16%
same,Inhibition,[3],100%
CC(C)(NCc1ccc(OC(F)(F)F)cc1)c1nc(-c2ccc(Cl)c(O)c2)c(-c2ccncc2)[nH]1.Cl,Inhibition,[1],94%
same,Inhibition,[2],32%
same,Inhibition,[3],65%
CC(C)c1ccc(NC(=O)Nc2ccc(Cn3ncc(N4CCCNCC4)c(Cl)c3=O)cc2)cc1.O=C(O)C(F)(F)F,Inhibition,[1],85%
same,Inhibition,[2],27%
same,Inhibition,[3],11%
COc1ccc(CNC2CCN(C)CC2)cc1-c1ccc(S(=O)(=O)NCc2cccnc2)s1.O=C(O)C(F)(F)F,Inhibition,[1],100%
same,Inhibition,[2],3%
same,Inhibition,[3],10%
CN1CCN(CCc2ccc(N/C=C3\C(=O)Nc4ccc5ncccc5c43)cc2)CC1.Cl,Inhibition,[1],100%
same,Inhibition,[2],98%
same,Inhibition,[3],51%
COc1cc(F)c2ncc(C#N)c(CCN3CCC(NCc4ccc5c(c4)OCCO5)CC3)c2c1.Cl,Inhibition,[1],97%
same,Inhibition,[2],59%
same,Inhibition,[3],5%
Cc1ccc(-c2nn3c(O)c4c(nc3c2C)CCCC4)cc1,Inhibition,[1],97%
same,Inhibition,[2],87%
same,Inhibition,[3],16%
O=C(Nc1ccc(Cn2ncc(N3CCCNCC3)c(Cl)c2=O)cc1)Nc1cc(Cl)cc(Cl)c1.O=C(O)C(F)(F)F,Inhibition,[1],91%
same,Inhibition,[2],17%
same,Inhibition,[3],3%
O=C(O)C(F)(F)F.Oc1ccc(CCNc2nc(NCc3ccccc3-c3ccccc3)nc(N3CCCNCC3)n2)cc1,Inhibition,[1],95%
same,Inhibition,[2],20%
same,Inhibition,[3],26%
CN1CCN(CCCN(Cc2csc(-c3ccc(CNCc4ccccc4)cc3)n2)S(=O)(=O)c2cccc3cccnc23)CC1.O=C(O)C(F)(F)F,Inhibition,[1],89%
same,Inhibition,[2],32%
same,Inhibition,[3],5%
N#Cc1cccc(Nc2nccc(NCC(O)c3ccc(C(F)(F)F)cc3)n2)c1 (centres undefined),Inhibition,[1],100%
same,Inhibition,[2],98%
same,Inhibition,[3],23%
CCN(CC)CCOC(=O)c1ccc(NC(=O)c2cc(-c3ccc(C)cc3)nc3ccccc23)cc1.Cl,Inhibition,[1],97%
same,Inhibition,[2],12%
same,Inhibition,[3],22%
CCC(C)CN1CCN(c2ccc(NC(=O)c3cccs3)cc2)C(C)C1.O=C(O)C(F)(F)F (centres undefined),Inhibition,[1],95%
same,Inhibition,[2],95%
same,Inhibition,[3],0%
CC(=O)c1c(CC(=O)O)c2ccccc2n1O,Inhibition,[1],98%
same,Inhibition,[2],0%
same,Inhibition,[3],16%
CCN(Cc1ccccc1)C1CCN(Cc2cc(Br)ccc2O)CC1.O=C(O)C(=O)O,Inhibition,[1],97%
same,Inhibition,[2],97%
same,Inhibition,[3],6%
O=C(Nc1ccc(-c2cccc(-c3nc4cc(F)ccc4[nH]3)c2)cc1)Nc1ccc(Cl)c(Cl)c1,Inhibition,[1],99%
same,Inhibition,[2],24%
same,Inhibition,[3],68%
Cc1noc(C)c1-c1ccc2c(Nc3ccc([N+](=O)[O-])cc3)c(C(N)=O)cnc2c1.Cl,Inhibition,[1],100%
same,Inhibition,[2],98%
same,Inhibition,[3],4%
COC(=O)c1ccc(N2CCN(CCCCNC(=O)c3ccc(NC(=O)c4ccc(Cl)cc4)cc3)CC2)c(OC)c1,Inhibition,[1],82%
same,Inhibition,[2],1%
same,Inhibition,[3],11%
O=C(Nc1ccc(-c2ccc(-c3nc4ccccc4[nH]3)s2)cc1)Nc1ccsc1,Inhibition,[1],100%
same,Inhibition,[2],54%
same,Inhibition,[3],25%
CC(C)CNCc1cccc(-c2cccc(CN(CCCN3CCN(C)CC3)C(=O)NC3CCCCC3)c2)c1.O=C(O)C(F)(F)F,Inhibition,[1],100%
same,Inhibition,[2],84%
same,Inhibition,[3],16%
CN1CCN(C(C(=O)NCc2cc(Cl)cc(Cl)c2)c2ccccc2-c2ccsc2)CC1 (centres undefined),Inhibition,[1],95%
same,Inhibition,[2],80%
same,Inhibition,[3],11%
O=C(/C=C/c1ccc(Cl)c(Cl)c1)NCCCCCN1CCC(NC(=O)NC2CCCC2)CC1,Inhibition,[1],99%
same,Inhibition,[2],31%
same,Inhibition,[3],21%
Fc1ccc2nc(Nc3nc(-c4ccccn4)cs3)sc2c1,Inhibition,[1],100%
same,Inhibition,[2],100%
same,Inhibition,[3],42%
Cc1cc(-c2cccc(CNC3CCN(C)CC3)c2)ccc1S(=O)(=O)NCc1ccccc1.O=C(O)C(F)(F)F,Inhibition,[1],99%
same,Inhibition,[2],90%
same,Inhibition,[3],53%
CC(C)(C)c1ccc(CN2CCC(NC(=O)c3ccc(-c4ccccc4F)s3)CC2)cc1.O=C(O)C(F)(F)F,Inhibition,[1],85%
same,Inhibition,[2],37%
same,Inhibition,[3],36%
CCc1nc(N)nc(N)c1CCCOc1ccccc1Cl.Cl,Inhibition,[1],92%
same,Inhibition,[2],13%
same,Inhibition,[3],61%
COc1ccc2nccc([C@@H](O)CN3CCC(NC(=O)c4cc5c(Cl)cc(Cl)cc5[nH]4)CC3)c2c1,Inhibition,[1],100%
same,Inhibition,[2],98%
same,Inhibition,[3],22%

# Reference: ChEMBL document CHEMBL1157539, “Thousands of chemical starting points for antimalarial lead identification” (Nature, 2010)
